# Experimental data: PubChem BioAssay AID1745850 (National Center for Advancing Translational Sciences (NCATS), 2022)
# In all, about 2,100 compounds went through this assay and about 260 (12%) were called active. About 58% were inconclusive and are not listed. Calls come from the whole dose curve; as a rule, active = well fitted cell-killing curve with a large enough effect; inconclusive = small, poorly fitted or top-dose-only effect, or effect the other way; inactive = flat fitted curve, though single readings scatter. The list shows a part of the results. Where a call stands in place of a potency, no number is given.
# Test: Viability Counterscreen for Confirmatory qHTS for Inhibitors of ATXN expression; note: nearly all actives have a fitted effect of over 50% in size
# Conditions: HEK-293 ATXN2-luc cells viability, CellTiter-Fluor, 24 h
# Outline: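 Luminescence read-out (SteadyGlo, 5 min) followed a 30 min Gly-Phe-AFC (25 uM final) viability fluorescence read. ATXN2-luciferase reporter cells were exposed 24 h to a dilution series. Medium-only wells served as the 100% inhibition reference.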
# Potency is the fitted concentration of half-maximal effect.
row,Structure (SMILES),Potency
1,COC(=O)c1c(NC(=O)/C=C/C(=O)O)sc(C)c1-c1ccc(C(C)C)cc1,28.2 µM (active)
2,COc1cccc2c1C(=N)c1c(O)c3c(c(O)c1C2=O)CC(O)(C(C)=O)CC3OC1CC(N)C(O)C(C)O1 (stereo not drawn),4.47 µM (active)
3,CCCCC/C=C/C1=CC(=O)C[C@H](c2ccc(OC)c(OC)c2)C1,inactive
4,Cc1cc(OCC(=O)Nc2ccc(Br)cc2)cc2c1C(=O)CC(C)(C)O2,inactive
5,Cc1ccc(OCC(O)Cn2c(=N)n(CCN3CCCCC3)c3ccccc32)cc1 (stereo not drawn),22.4 µM (active)
6,Cc1cc(Cl)ccc1OCCCC(=O)NNC(=O)c1ccccc1O,inactive
7,CCOC(=O)Cn1cc(C(=O)c2ccco2)c2ccccc21,inactive
8,CCN(CC)CCC(=O)Nc1cccc2c1C(=O)c1ccccc1C2=O,3.16 µM (active)
9,CC(=O)NC(c1cccs1)c1cc([N+](=O)[O-])c2cccnc2c1O (stereo not drawn),12.6 µM (active)
10,COc1ccc2[nH]c3c(N4CCC(O)(c5cccc(C(F)(F)F)c5)CC4)ncnc3c2c1,3.16 µM (active)
11,Cc1ccc(/C=C2\SC(=S)N(CCCC(=O)Nc3ccc(O)cc3)C2=O)cc1,inactive
12,Cc1onc(-c2c(F)cccc2Cl)c1C(=O)Nc1nnc(C(F)(F)F)s1,inactive
13,CCN1C(=O)/C(=C/c2nc3ccccc3c(=O)n2-c2ccccc2)c2ccccc21,25.1 µM (active)
14,NC(=O)c1c(NC(=O)c2ccc(S(=O)(=O)N3CCOCC3)cc2)sc2c1CCCCC2,inactive
15,CC(C)CC(=O)NC(=S)NNC(=O)c1ccc(NC(=O)C2CCCCC2)cc1,inactive
16,CCCCn1c(SCC(=O)Nc2cc(C(F)(F)F)cc(C(F)(F)F)c2)nnc1C(CC)N(C)C (stereo not drawn),inactive
17,COc1ccc(N2C3=C(CC4=C2CC(C)(C)CC4=O)C(=O)CC(C)(C)C3)cc1,inactive
18,O=C(C1CCC(CNS(=O)(=O)c2cccc3nsnc23)CC1)N1CC=C(c2ccccc2)CC1 (stereo not drawn),inactive
19,O=C(CSc1ccc2ccccc2c1)Nc1nc2ccccc2[nH]1,inactive
20,CCCCNCCCOc1cccc(Cl)c1Cl,inactive
21,OC[C@@H]1CN(Cc2ccc(-c3ccccc3)cc2)C[C@H](n2cnc3c(Nc4ccccc4)ncnc32)O1,20 µM (active)
22,Cc1nc(-c2ccc(Cl)cc2)sc1C(=O)NN,inactive
23,COc1cc(/C=C2\SC(=O)N(CC(=O)Nc3ccccc3F)C2=O)cc(Cl)c1O,inactive
24,Clc1c(Cl)c(Cl)c2n[nH]nc2c1Cl,inactive
25,O=C(CSc1nnnn1-c1ccccc1)Nc1nsc(-c2ccccc2)n1,inactive
26,O=C(N/N=C/c1ccccc1O)c1cccc(C(F)(F)F)c1,inactive

row,Structure (SMILES),Potency
1,O=C(Nc1ccc(NC(=O)c2ccc(Cl)cc2Cl)cc1)c1cccs1,inactive
2,O=C(CSc1nc2ncc(Br)cc2[nH]1)Nc1ccccc1-c1ccccc1,inactive
3,CC(C(=O)c1ccc(-c2ccccc2)cc1)[n+]1cccc(NC(=O)c2ccccc2)c1 (stereo not drawn),inactive
4,CCCCOc1ccccc1NC(=O)c1scc2c1OCCO2,inactive
5,Cc1ccc(S(=O)(=O)c2c(N)n(CC3CCOC3)c3nc4ccccc4nc23)cc1 (stereo not drawn),inactive
6,CC(C)(C)c1ccc(Oc2ccc(N)cn2)cc1,inactive
7,O=C(c1ccco1)N1CCN(c2ncnc3scc(-c4cccs4)c23)CC1,inactive
8,Cc1cccc(/C=N/NC(=O)c2c(-c3ccccc3)noc2C)c1O,inactive
9,Cc1csc2ncnc(NC3CCN(Cc4ccccc4)CC3)c12,inactive
10,Cc1ccc2nc(-c3ccccc3)nn2c1,inactive
11,COc1cc(C(=O)N/N=C(\c2ccccc2)c2ccccn2)cc(OC)c1OC,2.24 µM (active)
12,COc1cccc(C2CC(c3c(-c4ccccc4)c4cc(Cl)ccc4[nH]c3=O)=NN2S(C)(=O)=O)c1OC (stereo not drawn),inactive
13,CC(C)(C)c1ccc(Oc2ccc(N)cc2)cc1,inactive
14,O=S(=O)([N-]c1nc2ccccc2nc1-[n+]1ccc(Cc2ccccc2)cc1)c1ccc(Br)s1,7.94 µM (active)
15,OC(c1ccccc1)(c1nc(-c2ccc3ccccc3c2)cs1)C(F)(F)F (stereo not drawn),inactive
16,CCc1cc(-c2[nH]ncc2-c2ccc(OC)cc2)c(O)cc1O,inactive
17,O=[N+]([O-])c1ccc(O)c2ncccc12,11.2 µM (active)
18,Cc1cc(O)c(C(C)C)cc1N=Cc1ccc(N(C)C)cc1,inactive
19,Cc1noc(C)c1CSCC(=O)Nc1nc(-c2ccc(F)c(F)c2)cs1,28.2 µM (active)
20,Cc1cc2sc3ccc(C#CC4(O)CCCCC4)cc3c(=O)c2cc1C,inactive
21,Cc1cc(C)cc(NC(=O)/C(C#N)=C/c2cn(CC(=O)NCc3ccco3)c3ccccc23)c1,inactive
22,Cc1cc(C2=NNC(=NC3CC3)SC2)c(C)n1-c1ccccc1F,inactive
23,CN(C)S(=O)(=O)c1cccc(N2C(=O)CC3(CCCCC3)CC2=O)c1,inactive
24,Cc1ccsc1/C=C/C1=Cc2c(sc(NC(=O)CSc3n[nH]c(N)n3)c2C#N)C(C)(C)C1,inactive
25,COc1ccc(CNC(=O)CSc2nc(-c3ccccc3)cc(-c3cccs3)c2C#N)cc1,inactive
26,COc1ccc(-c2sc3ccc(OC)cc3c2-c2ccc(O)cc2)cc1,inactive

row,Structure (SMILES),Potency
1,O=C(Nc1cccc(S(=O)(=O)C(F)F)c1)c1ccc(Cl)c(S(=O)(=O)N2CCOCC2)c1,28.2 µM (active)
2,COc1ccc(OC)c(NC(=O)CSc2nnnn2-c2ccc3c(c2)OCO3)c1,inactive
3,CCN(CC)CCn1nc2c3c(cccc3c1=O)-c1ccccc1-2,14.1 µM (active)
4,Cc1cc(SCC(=O)NN)c2cc(Br)ccc2n1,inactive
5,CN1CCC(N(C)C(=O)c2ccc(Cl)c(S(=O)(=O)N3CCc4ccccc43)c2)CC1,inactive
6,CC1(C)CC(N2CCN(Cc3ccccc3)CC2)=CC(=[N+]2CCCCC2)C1,inactive
7,COc1ccccc1NC(=O)Nc1nc(CC(=O)N2CCN(c3ccccc3)CC2)cs1,inactive
8,Cc1ccc(/C=C2\SC(=S)N(CCCC(=O)Nc3cccnc3)C2=O)cc1,31.6 µM (active)
9,CCn1c(C)cc(C(=O)CN2C(=O)c3ccccc3S2(=O)=O)c1C,inactive
10,CCOc1ccc(/C=N/NC(=O)C(O)c2ccccc2)c(O)c1 (stereo not drawn),inactive
11,Cc1cccc(OCCSc2nc3ncnc(N)c3[nH]2)c1,inactive
12,O=C(Cc1ccccc1)N/N=C/c1cc(Br)cc(Br)c1O,inactive
13,CCCC(=O)NC(c1ccc(C(C)C)cc1)c1ccc2cccnc2c1O (stereo not drawn),inactive
14,O=C(Nc1ccc(Br)cc1)c1cccc(OC(=S)N2CCOCC2)c1,inactive
15,NC(=S)N1OC[C@@H]2COc3ccc4ccccc4c3[C@@H]21,inactive
16,COc1cc(Br)cc(/C=N/NC(=O)Cc2ccccc2)c1O,inactive
17,COc1cc(N)ccc1Nc1c2ccccc2nc2ccccc12,31.6 µM (active)
18,Cc1cc(C)c(S(=O)(=O)/N=C2\C=C(Nc3ccc(C(=O)O)cc3)C(=O)c3ccccc32)c(C)c1,3.16 µM (active)
19,COc1cccc(OCC(=O)Nc2cc(Cl)ccc2Oc2ccccc2)c1,inactive
20,C=CCNc1oc(-c2ccc(Cl)cc2)nc1C#N,inactive
21,COc1ccc(/C=C/C(=O)c2ccc([N+](=O)[O-])o2)cc1OC,8.91 µM (active)
22,COC(=O)c1ccc(C(=O)Nc2cc(Cl)ccc2Cl)cc1NC(=O)c1ccc(N(C)C)cc1,inactive
23,CO[C@@]12[C@@H]3N[C@@H]3CN1C1=C(C(=O)C(N)=C(C)C1=O)[C@@H]2COC(N)=O,inactive
24,CN(C)CCNc1cccc2sc3ccc(O)cc3c(=O)c12,22.4 µM (active)
25,O=C(O)CSc1cc(NS(=O)(=O)c2ccc(Cl)cc2)c2ccccc2c1O,35.5 µM (active)
26,CCOC(=O)c1c(-n2cccc2)sc2c1CCCC2=O,inactive

row,Structure (SMILES),Potency
1,Cc1cc(NCc2ccccn2)n2nc(C)c(-c3ccc(Cl)cc3)c2n1,14.1 µM (active)
2,CCOc1ccccc1NC(=O)CCCc1nc2ccccc2c(=O)[nH]1,inactive
3,N=c1ccn(CC(=O)c2ccc(-c3ccccc3)cc2)cc1,inactive
4,CC(C)(C)c1ccc(C(=O)N2CCCCCC2=O)cc1,inactive
5,O=C(NC(=S)NCc1nc2ccccc2[nH]1)c1ccc(F)cc1,inactive
6,COc1cc(OC)cc(-c2cc3nc(C)c(CCC(=O)NCc4ccccc4)c(C)n3n2)c1,inactive
7,O=c1c2c(nc3c(-c4ccc(Cl)cc4)c[nH]n13)CCC2,inactive
8,[O-][n+]1c2ccccc2cc2ccccc21,inactive
9,O=C(NCCc1csc(-c2ccc(Cl)cc2)n1)c1ccco1,inactive
10,CCc1nc2c(OCCOc3ccc(F)cc3)cccn2c1N(C)C(=O)c1ccco1,inactive
11,CCCCCn1c(=O)c2ccccc2n2c(CCl)nnc12,25.1 µM (active)
12,Cc1cc(/C=N/n2cnnc2)c(C)n1-c1ccc(OCc2ccc(Cl)cc2Cl)cc1,28.2 µM (active)
13,Cn1cccc1/C=N/N1CCN(Cc2ccccc2Cl)CC1,inactive
14,COC(=O)c1ccsc1NC(=O)CN1CCN(Cc2ccc3c(c2)OCO3)CC1,inactive
15,CC(C)COCc1ccc(O)c2ncccc12,inactive
16,CCN(CC)CCNc1ccc(CO)c2sc3ccccc3c(=O)c12,20 µM (active)
17,C/[N+]([O-])=C\c1cccc(OCCN2CCN(c3ncc(C(F)(F)F)cc3Cl)CC2)c1,inactive
18,O=C(N/N=C\c1c(O)ccc2ccccc12)c1ccc(Cn2cccn2)o1,inactive
19,C=CCOc1ccc(CNc2ccc3[nH]c(=O)[nH]c3c2)cc1OC,inactive
20,COc1cc(NC(=O)c2cccc3c(-c4cnn(C)c4)coc23)cc(OC)c1OC,31.6 µM (active)
21,Cc1nn2c(NCc3ccccn3)c3c(nc2c1-c1ccccc1)CCC3,11.2 µM (active)
22,O=c1cc(C(F)(F)F)[nH]c2ccc(C(F)(F)F)cc12,inactive
23,Nc1c(C(=O)NCCN2CCOCC2)c2nc3ccccc3nc2n1CCc1ccccc1F,inactive
24,OC(c1ccccn1)(c1ccccn1)c1ccccn1,inactive
25,CC1CCN(Cc2c(C(=O)N/N=C/c3cc(Br)ccc3O)nnn2-c2nonc2N)CC1,inactive
